Data as given in ChEMBL document CHEMBL4513216, “Probing the Open Global Health Chemical Diversity Library for Multistage-Active Starting Points for Next-Generation Antimalarials” (ACS Infect Dis, 2020).
Screen size: about 68,000 compounds; about 2,700 (4%) showed an effect of 50% or more. The entries come from a sample that favours strong results as a whole.

Test system: Plasmodium berghei
Assay: Screen against P. berghei liver stage (PbLuc), transformed with Luciferase, at 2uM
Type: functional, HepG2
Conditions: tested at 2 uM

SMILES | INHIBITION
Cc1n[nH]c(C)c1NC(=O)CN1CCOC(Cn2cccn2)C1 (configuration not stated) | 37.52%
CCC(C)(C)n1nnnc1C(c1cccs1)N1CCc2ccccc2C1 (configuration not stated) | 36.24%
O=C(CCc1ccc(F)cc1)NS(=O)(=O)c1ccc2c(c1)OCCO2 | -15.92%
Cc1ccc(CN2CC[C@H]3C[C@H](C(=O)N(C)C)O[C@H]3C2)cc1 | 22.5%
COCC(=O)N1CCc2cccc(S(=O)(=O)N3CCOCC3)c2C1 | 13.24%
COc1ccc(CCN2CC(n3nc(C)cc3C)C2)cc1 | 33.55%
CN(C)Cc1nnc(C2CCCN(c3ncccc3F)C2)n1C (configuration not stated) | 6.39%
CCOc1ncccc1CNCc1c(C)nn(C)c1N(C)C | 47.87%
COCCN(Cc1nccs1)C(=O)c1cc(-c2ccc(C)s2)n[nH]1 | 31.51%
OCC1CCCN1c1cc(NCc2cc3ccccc3o2)ncn1 (configuration not stated) | -15.36%
Cc1cnn(CC2CCCN2CC(=O)Nc2nc(C)cs2)c1 (configuration not stated) | -54.73%
CC[C@@H](C)[C@@H](N)C(=O)Nc1cccc(-c2cnc(NCCO)nc2)c1 | -35.83%
CN(C)c1nccc(N(C)Cc2nc3ccccc3n2C)n1 | 13.51%
CC(=O)NCC1CCC2(CCN(c3ncc(C)cn3)CC2)O1 (configuration not stated) | 58.03%
CC1(C)CNC(=O)c2nc(C3CCCN(C(=O)C4CC4)C3)[nH]c2C1 (configuration not stated) | 73.68%
c1ccc(-n2cc(CN3CCCC3Cn3cncn3)nn2)cc1 (configuration not stated) | 15.47%
CNc1cncc(C2CCCN2S(=O)(=O)c2ccccc2F)n1 (configuration not stated) | 29.89%
CS(=O)(=O)CCCNC1(c2ccc(Br)cc2)CCC1 | 55.36%
CCc1nccn1C1CCCN(C(=O)c2ccnc(C)n2)C1 (configuration not stated) | 20.53%
COCc1nc(C(=O)NS(=O)(=O)c2cc(C)ccc2C)cs1 | 25.74%
Cc1ncsc1CCN(C)C(=O)CN1CC2(CCCC2)CC1=O | 52.3%
CC1(C)CC(N(Cc2ccccc2)Cc2cccnc2)CC(C)(C)N1 | 26.52%
N#Cc1cccnc1N1CCN(C(=O)c2cccs2)CC1 | 23.76%
CCN(CC)S(=O)(=O)CC(=O)Nc1ccsc1 | 64.08%
O=C(C1CCOCC1)N1CCc2ncc(CN3CCCCC3)n2CC1 | 41.28%
Cc1cc(C)nc(N2CCC(C(=O)Nc3n[nH]c(C(C)C)n3)CC2)n1 | 19.84%
c1cnc(N2CC3(CCN(Cc4cccnc4)C3)C2)nc1 | 52.91%
